# Where “and” joins values, the source holds several entries; their conditions need not be identical. Identical values can stand only once. This is part of a sample that, as a whole, favours compounds with a hit. Of some 83,000 tested, about 20% had one in any assay.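 Percent growth is the endpoint: 0 to 100 indicates growth inhibition (40 means 60% inhibition), 0 means no net growth, and negative values indicate cell death.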 Values without a mark were called inactive. Calls of active or inactive are those of the source. Rule for the calls: active = growth percent below 10; inactive = the rest.
# System: MDA-MB-468 breast
# Test: NCI-60 one-dose screen, 48 h (100 = growth as untreated, 0 = no growth, -100 = all killed)
# Conditions: 10 µM unless noted
row,SMILES,growth
1,COc1ccc(CCN2C(=O)/C(=C/c3ccc(C4Oc5ccccc5C5CC(c6ccccc6)=NN54)cc3)SC2=S)cc1 (stereo not given),118%
2,Nc1cccc(-c2ccc(COc3ccc(CC4SC(=O)NC4=O)cc3)cc2)c1 (stereo not given),29.4%
3,N#CC1(C#N)C(c2cccs2)NC(c2cccs2)C1(C#N)C#N (stereo not given),104%
4,FC(F)(F)c1cc(Nc2ccc3c(OCCCN4CCOCC4)cccc3n2)ccc1Cl,38.3%
5,C[N+]1(CCc2ccccc2)CCC(CCC2CC[N+](C)(CCc3ccccc3)CC2)CC1 (stereo not given),28.8%
6,O=S(=O)(NCC[C@@H]1C[C@H]1c1ccc2ccccc2c1)c1ccc(C(F)(F)F)cc1,72.3%
7,CC(c1ccccc1)C(C(=O)c1ccccc1)c1ccccc1 (stereo not given),81.5%
8,CCCCCC(=O)Oc1ccc(/C(=C(/C)Cc2ccc(OC)cc2)c2ccc(OCCCN(C)C)cc2)cc1,56.4%
9,CC[N+](CC)(CCOCCOCC[N+](CC)(CC)Cc1ccc([N+](=O)[O-])cc1)Cc1ccc([N+](=O)[O-])cc1,97.9%
10,C=C1C(=O)O[C@H]2[C@H]1CC/C(C=Nc1c(N)cc(F)cc1Br)=C\CC[C@@]1(C)O[C@@H]21,44%
11,CC1(C)[C@@H](O)CC[C@]2(C)[C@H]3CC[C@@H]4[C@H]5[C@H](C(=O)/C=C\c6ccc([N+](=O)[O-])cc6)CC[C@]5(O)CC[C@@]4(C)[C@]3(C)CC[C@@H]12,36.2%
12,COc1ccc2c(c1)NC(=O)CN2c1nc(C)nc2ccccc12,9.26% (active)
13,CN1CCN(CCCOc2ccc3ncnc(Nc4ccc(Oc5cccc(F)c5)c(Cl)c4)c3c2)CC1,-66% (active)
14,O=C(Cc1ccc(NC(=O)c2cccc(Cl)c2)cc1)NCc1ccccc1,39%
15,CN1C(=O)C(C2=NN(C=O)C(c3ccc(F)cc3)C2)C(=O)N(C)C1=O (stereo not given),89.4%
16,CCOC(=O)c1c(NC(=O)c2ccc(C(C)C)cc2)sc2c(CN(C)C)c(O)ccc12,-53.1% (active)
17,Cc1ccc(C(=O)Nc2ccc(CN3CCN(C)CC3)c(C(F)(F)F)c2)cc1C#Cc1cnc2cccnn12,-85.9% (active)
18,CCOC(=O)C1C(=O)C=C(c2cnccn2)CC1c1ccc(OC)c(OC)c1 (stereo not given),108%
19,CC(=O)N(C)c1ccc([N+](=O)[O-])cc1,101%
20,Nc1nc(Nc2ccccc2)c2ncn(Cc3ccc4c(c3)OCO4)c2n1,13.4%

row,SMILES,growth
1,COc1ccc2c(c1)c(-c1nonc1-c1cn(C)c3ccc(OC)cc13)cn2C,29%
2,N#CC1=C(N)Oc2cc(N)ccc2C1c1ccc(F)cc1 (stereo not given),45.1%
3,NCCCN1CCCC1=O,116%
4,Cc1cc2c3ccccc3ccc2[n+]2ccccc12,-60.6% (active)
5,Cc1nn(-c2ccccc2)c(Oc2ccc(Cl)cc2)c1/C=N\N=c1/sc2ccccc2n1C,81.8%
6,Cn1c2c(Cl)c(Cl)ccc2c2cc(N)[nH]c(=O)c21,88.9%
7,Clc1ccc2nc(CI)c(CI)nc2c1,55.6%
8,CN(C)C(=N)N=C(N)N,80.6% and 128%
9,COc1ccc(C(=O)c2sc3nc4c(cc3c2N)CCCC4)cc1OC,-5.94% (active)
10,C=C1C(=O)O[C@H]2[C@H]1CC/C(COC(=O)NCCOCCOCC(=O)Nc1ccc(OC)c(C(N)=O)c1O)=C\CC[C@@]1(C)O[C@@H]21,17%
11,CCN1C(=O)N(CC)C2Nn3c(s/c(=C\c4cccc(F)c4)c3=O)=NC21 (stereo not given),17.8%
12,COc1ccc(/C(=C\c2ccc3c(c2)OCO3)C(=O)Nc2nc3ccccc3s2)cc1,114%
13,C/C(=N\NC(N)=S)C(C)(C)O,26.2%
14,CCOC(=O)c1c(NC(=O)c2ccccc2C(F)(F)F)sc2c1CCC(=O)C2,58.6%
15,C#CCOc1cccc(Nc2ncnc3cc(NC(=O)CCl)ccc23)c1,-52.5% (active)
16,C/C(Cc1ccc(Cl)cc1)=C(\c1ccc(OCCN2CCCCCC2)cc1)c1ccc(OC(=O)c2ccccc2)cc1,48.1%
17,S=C(SSC(=S)N(c1ccccc1)c1ccccc1)N(c1ccccc1)c1ccccc1,107%
18,N/C(=N\C(N)=N\c1nc2ccccc2s1)c1ccncc1,56.6%
19,CC(C)COC(=O)COC(=O)OCCOCCOC(=O)OCC(=O)OCC(C)C,105%
20,CCCCCCCC[C@@H](O)CC(=O)N[C@@H](CC(N)=O)C(=O)N[C@@H](CCC(N)=O)C(=O)N[C@@H](CC(=O)c1cc(C)cc(O)c1C(=O)c1c(O)cccc1O)CC(C)C,3.34% (active)
